Laboratory results reported in PubChem BioAssay (NCI).
About 83,000 compounds went through this panel and 20% of them were active in at least one assay; those are over-represented in the sample as a whole.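 How to read the values: 0–100, growth inhibition (40 = 60% inhibited); 0, no net growth; -100 to 0, cell death (-40 = 40% of starting cells died; -100 = all dead).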 A number with no mark means an inactive call. Active and inactive are the calls of the source.

system: COLO 205 colon; assay: NCI-60 one-dose screen, 48 h (100 = growth as untreated, 0 = no growth, -100 = all killed); conditions: 10 µM unless noted
Procedure: Cells are grown in 96 well plates and exposed to the test compound for 48 hours. Compounds are tested at a single concentration, which is 10^-5 M for most compounds. The reported endpoint is percent growth (GI% or GIPRCNT), where numbers from 0 - 100% represent growth inhibition, and numbers from -100% - 0 represent cell death. For example, a value of 40 represents 60% growth inhibition. A value of 0 means no net growth occurred over the course of the experiment. A value of -40 indicates 40% of cells at the beginning of the experiment died by the end of the experiment. A value of -100 means all cells are dead at the end of the experiment.
NCI-60 Human Tumor Cell Lines Screen was performed using the standard one-dose NCI protocol, which is described in more detail at https://dtp.cancer.gov/discovery_development/nci-60/default.htm.
Compounds with GIPRCNT values below 10 were considered active. Activity score was based on GIPRCNT using the following formula: […]
Score is 0 for GIPRCNT values of 100 or above, 50 for GIPRCNT values of 0, and 100 for GIPRCNT values of -100.

Row | Structure (SMILES) | growth
1 | C=C1C(=O)O[C@H]2[C@H]1CC/C(CNC(=O)/C=C/c1ccccc1F)=C\CC[C@@]1(C)O[C@@H]21 | -45% (active)
2 | O=C1/C(=C\c2cn(Cc3ccccc3)c3ccc(Br)cc23)c2ccccc2N1c1c(Cl)cccc1Cl | 108%
3 | O=c1[nH]c(=O)[nH]c(=S)[nH]1 | 103%
4 | O=C(Nc1ccc(F)cc1)c1c(NC(=O)C(F)(F)F)sc2c1CCCCC2 | -18.6% (active)
5 | O=C1Nc2c(ccc(Cl)c2Cl)/C1=C/c1ccc(F)cc1 | 97.7%
6 | CCOc1ccc(/C=N/Nc2cc(C)nc3ccc(Cl)cc23)cc1 | 21%
7 | Clc1nc(Cl)c2ncn(CC3(Cn4cnc5c(Cl)nc(Cl)nc54)COC3)c2n1 | -76.6% (active)
8 | COc1cccc(C(Cc2ccccc2)Nc2ccccc2)c1OC (stereo not given) | 105%
9 | C#CCn1cc(C=C2C(=O)NC(=S)NC2=O)c2cc(Cl)ccc21 | 33.2%
10 | CC1(C)NCCC[C@]2(C)[C@H]3CC=C4[C@@H]5C[C@@](C)(CO)CC[C@]5(C)CC[C@@]4(C)[C@]3(C)CC[C@@H]12 | -4.98% (active)
11 | O=C(O)c1ccc[n+](CC(=O)N2CCN(c3cc4c(cc3F)c(=O)c(C(=O)O)cn4C3CC3)CC2)c1 | 45.4%
12 | COc1c(Cl)cc(Cl)c2ccc(C=C3C(=O)NC(=S)NC3=O)nc12 | 113%
13 | Cc1cc(Nc2cccc(C(F)(F)F)c2)n2c(nc3ccccc32)c1C#N | 36.9%
14 | CCCCCCCCN1C(=O)/C(=c2\sc3n(c2=O)C2C(NN=3)N(CC)C(=O)N2CC)c2ccccc21 (stereo not given) | 104%
15 | Cn1ncc2c(Nc3ccccc3Cl)nc(Cl)nc21 | 127%
16 | Cc1ccc2[nH]c(=O)cc(-n3nncc3COc3ccc(C=O)cc3)c2c1 | 128%
17 | CC(C)Cc1ccc(C(C)C(=O)NCc2ccc(Cn3c(=O)sn(-c4ccc(Cl)cc4)c3=O)cc2)cc1 (stereo not given) | 74%
18 | COc1ccncc1C#Cc1cncc(C(=O)Nc2ccc(CN3CCN(C)CC3)c(C(F)(F)F)c2)c1 | 4.09% (active)
19 | COc1cc2ncnc(Nc3ccc(C(=O)/C=C/c4ccc(C(F)(F)F)cc4F)cc3)c2cc1OC | 160%
20 | O=C1NC(=O)C(=Cc2cn(Cc3ccccn3)c3ccccc23)C(=O)N1 | 54.4%

Row | Structure (SMILES) | growth
21 | CCCCCCOc1ccc(C(=N)N(CCCC)CCCC)c2ccccc12 | -79.9% (active)
22 | O=C(Nc1nc(-c2ccc(Br)cc2)cs1)c1cc(-c2ccc(Br)cc2)nc2ccc(Cl)cc12 | 84.5%
23 | CC[C@H](CC[C@@H](C)[C@H]1CC[C@H]2[C@@H]3CC=C4C[C@@H](OCCc5nn[nH]n5)CC[C@]4(C)[C@H]3CC[C@]12C)C(C)C | 118%
24 | CC(=O)OCC(=O)[C@@]1(O)CC[C@H]2[C@@H]3CC(=C(Br)Br)C4=CC(=O)CC[C@]4(C)[C@H]3C(=O)C[C@@]21C | 99.5%
25 | COc1cc(NCCN(CC(C)C)C2CCCC2)c2ncccc2c1 | 101%
26 | COc1ccc(-c2nc(N/N=C/c3ccco3)nc(N3CCOCC3)c2C#N)cc1 | 85.7%
27 | CCCOc1nc(SCCC)nc2c1cnn2-c1ccccc1 | 103%
28 | COc1cc(Nc2cc(O)c3c(=O)cc(-c4ccccc4)oc3c2)cc(OC)c1 | 48.4%
29 | NC(=O)c1cccc(-c2ccccc2N2CCCCC2)c1 | 121%
30 | Cc1ccc(-c2c(Br)c(OC(=O)CO[C@@H]3C[C@H](C)CC[C@H]3C(C)C)c(-c3ccc(C)cc3C)c(Br)c2OC(=O)CO[C@H]2C[C@@H](C)CC[C@@H]2C(C)C)c(C)c1 | 95.3%
31 | CN1CCN(c2cc(F)c(NC3=C(Cl)C(=O)c4ncccc4C3=O)c(F)c2)CC1 | 34%
32 | COc1ccc(/C=C(/c2ccccc2)[N+](=O)[O-])cc1 | -71.9% (active)
33 | Clc1cc(Cl)cc(N2N=C(c3cccc(Nc4ccncc4)c3)CC2c2ccc(Br)cc2)c1 (stereo not given) | -40.5% (active)
34 | CN1CCN(Cc2ccc(NC(=O)c3cncc(C#Cc4cnccc4C(F)(F)F)c3)cc2C(F)(F)F)CC1 | 44.4%
35 | N#Cc1cc(-c2nc3ccccc3s2)c(=O)n(NS(=O)(=O)c2ccc(Cl)cc2)c1N | 122%
36 | CN(C)C(=O)c1cc2cnc(Nc3ccc(-c4csc5c(=O)cc(N6CCOCC6)oc45)cc3)nc2n1C1CCCC1 | -84.3% (active)
37 | COc1ccc(Cc2nc3cc(OC)c(OC)cc3c(=O)[nH]2)cc1 | 68.5%
38 | Cc1ccc(S(=O)(=O)Nc2ccc(Cl)cc2)cc1 | 111%
39 | C=C(C)[C@@H]1CC[C@]2(CO)CC[C@]3(C)[C@H](CC[C@@H]4[C@@]5(C)CCCNC(C)(C)[C@@H]5CC[C@]43C)[C@@H]12 | -63.5% (active)
40 | O=C(Nc1nc2ccc(C(=O)N3CCN(c4ccc(Cl)c(Cl)c4)CC3)cc2s1)c1ccc(NCCc2ccccc2)c([N+](=O)[O-])c1 | 108%
